Screen size: about 340,000 compounds; about 8,500 (2.5%) were called active.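 How the source made its calls: active means melting temperature shift of at least 10% of the positive control shift, at one fixed dose; inactive means the rest.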 This excerpt belongs to a sample that is enriched for actives.

Drawing on PubChem BioAssay AID1259313 (Sanford-Burnham Center for Chemical Genomics, 2017), this text covers Tm shift relative to glycine control for 58 compounds.

This experiment has as its system Glutamate receptor ionotropic, NMDA 3A (GRIN3A) ligand-binding domain. The experiment is described as follows: NR3A LBD thermal stabilization by compounds – biophysical, differential scanning fluorimetry, uHTS, primary screen (AID 1259313). As to conditions: at 25 µM, hits give high values, 0% = protein alone, 100% = glycine-bound protein. Background: In DSF a fluorescence change marks the thermal transition of the protein.
Take `Nc1cc2c(cc1Br)-c1ccc(F)cc1C2=O`: the Tm shift relative to glycine control was -2.14% (inactive).

In the case of `COc1ccc([C@H]2[C@H](C(C)=O)N3N=Cc4ccccc4C3C23C(=O)OC(C)(C)OC3=O)cc1` (stereo partly drawn), the Tm shift relative to glycine control was 1.26% (inactive).

Turning to `COc1ccc(NC(=O)c2oc3ccc(S(=O)(=O)N4CCOCC4)cc3c2C)cc1`, the Tm shift relative to glycine control was 14.9% (active).

Consider `CC(C)c1ccc(NC(=S)NC2CC3C=CC2C3)cc1` (stereo not drawn), for which the Tm shift relative to glycine control is 0.48% (inactive).

Take `Cc1cc(C(=O)N/N=C/c2cc([N+](=O)[O-])cc(C)c2O)n[nH]1`: the Tm shift relative to glycine control was -7.09% (inactive).

In the case of `COC(=O)c1ccc(COc2cc([N+](=O)[O-])cc3cccnc23)cc1`, the Tm shift relative to glycine control is -1.16% (inactive).

With `CCCC(=O)Nc1cccc(NC(=S)NC(=O)C(C)Oc2ccc(Cl)cc2Cl)c1` (stereo not drawn), the Tm shift relative to glycine control is 16% (active).

Regarding `COC(=O)c1c(-c2ccsc2)oc2ccc(-c3cc(OC)c(OC)c(OC)c3)cc12`, the Tm shift relative to glycine control was 14.2% (active).

In the case of `O=C(CN1C(=O)c2cccnc2Oc2ccc(Cl)cc21)NCCc1ccccc1`, the Tm shift relative to glycine control is 0.65% (inactive).

As for `COc1cccc(/C=C2\Sc3ccc(C(=O)NCC4CCCO4)cc3N(C)C2=O)c1` (stereo not drawn), the Tm shift relative to glycine control is -11.6% (inactive).

Consider `Cc1cccc(C(=O)Nc2ccc3c(c2)C(=O)N(CC(C)C)C3=O)c1`, for which the Tm shift relative to glycine control is 0.17% (inactive).

`C#CCOCCOCCOCCNc1nc(N2CCN(C(=O)CCCCCCCCCCNC(=O)[C@H]([C@@H](C)CC)n3cc(CCCCN=C(N)N)nn3)CC2)nc(N2CCN(C(=O)CCCCCCCCCCNC(=O)[C@H](CO)n3cc(CCCSC)nn3)CC2)n1`: the Tm shift relative to glycine control is 17% (active).

Consider `C[C@@H]1ON(C)[C@H]2C[C@H]3c4cc(N5CCN(C)CC5)ccc4CCN3C(=O)[C@@H]12`, for which the Tm shift relative to glycine control is 2.38% (inactive).

Turning to `COC(=O)C1=C(C)N(Cc2ccccc2)C(=NCCCOC(C)C)N[C@H]1c1ccccc1`, the Tm shift relative to glycine control is -2.6% (inactive).

As to `CCOc1ccc(CN2CCN(CCCc3ccccc3)C(CCO)C2)cc1` (stereo not drawn), the Tm shift relative to glycine control is 0.91% (inactive).

`CCN(CC)C(=O)Oc1ccc(OC(=O)N(CC)CC)cc1`: the Tm shift relative to glycine control is -0.08% (inactive).

Turning to `O=C1c2ccccc2C(=O)N1CCC#Cc1ccc2cc(C3(O)CCCCC3)oc(=O)c2c1`, the Tm shift relative to glycine control was 35.3% (active).

For the compound `COc1ccc(-n2c(SCC(=O)NCc3ccco3)nnc2-c2c[nH]c3ccccc23)cc1`, the Tm shift relative to glycine control is -3.71% (inactive).

For `Cc1cc(C)cc(NS(=O)(=O)Cc2ccccc2)c1`, the Tm shift relative to glycine control was 1.07% (inactive).

As for `Cc1ccc2c(=O)cc(C(=O)NCCc3ccc(S(N)(=O)=O)cc3)oc2c1C`, the Tm shift relative to glycine control is 10.6% (active).

For the compound `O=C(NC(=S)Nc1cccc(-c2ccc(CO)o2)c1)c1cccs1`, the Tm shift relative to glycine control is -18.4% (inactive).

`C=C1c2cccc(OC)c2O[C@H](C(=O)OCC)[C@@H]1CCCCCC`: the Tm shift relative to glycine control is 19.5% (active).

Consider `CCOc1cc(C=NNC(=O)CCCC(=O)NN=Cc2ccc(O)c(OCC)c2)ccc1O`, for which the Tm shift relative to glycine control is 1.26% (inactive).

Consider `O=C(NN1C(=O)C2C3C=CC(O3)C2C1=O)c1ccccc1` (stereo not drawn), for which the Tm shift relative to glycine control is -2.22% (inactive).

As for `Cc1ccc2nsnc2c1NC(=O)c1ccccc1[N+](=O)[O-]`, the Tm shift relative to glycine control was -9.29% (inactive).

As to `Cc1nc(SCC(=O)c2ccccc2)c([N+](=O)[O-])[nH]1`, the Tm shift relative to glycine control was -0.87% (inactive).

Turning to `O=C(CSc1nnc(COc2ccc(Cl)cc2)n1Cc1ccco1)N1CCNC1=O`, the Tm shift relative to glycine control was 14.1% (active).

For the compound `O=C(NCCS(=O)(=O)N1CCN(c2ccccc2)CC1)c1ccco1`, the Tm shift relative to glycine control is 2.13% (inactive).

`COc1cccc(NC(=O)CN(C)C(=O)Cc2ccc(Cl)cc2Cl)c1`: the Tm shift relative to glycine control was -0.7% (inactive).

In the case of `COC1=CC(=O)OC(c2ccc(OC)cc2)C1` (stereo not drawn), the Tm shift relative to glycine control is 3.44% (inactive).

Turning to `Cc1nc([N+](=O)[O-])c(NCCCO)n1Cc1ccccc1`, the Tm shift relative to glycine control was -1.5% (inactive).

With `COc1cc(OC)c(S(=O)(=O)Nc2ccccc2C(=O)O)cc1S(=O)(=O)Nc1ccccc1C(=O)O`, the Tm shift relative to glycine control is 5.12% (inactive).

As for `O=C(O)C#Cc1cccc2ccccc12`, the Tm shift relative to glycine control is -2.09% (inactive).

As to `COC(=O)C1=C(Nc2ccc(C)cc2)C=C(C)C(C(=O)OC)C1c1ccc(F)cc1` (stereo not drawn), the Tm shift relative to glycine control is 2.17% (inactive).

With `O=C(/C=C/Sc1ncn[nH]1)c1ccc(Cl)cc1`, the Tm shift relative to glycine control is -1.06% (inactive).

In the case of `COc1ccc2nc(C)cc(Nc3cccc(C(=O)O)c3)c2c1`, the Tm shift relative to glycine control is -1.4% (inactive).

On to `Cc1cccc(NC(=S)NCc2ccc3[nH]c4c(c3c2)CCCC4)c1`, for which the Tm shift relative to glycine control is 16.4% (active).

With `COc1ccc([C@H]2CC(=O)C=C(/C=C/c3ccccc3)C2)cc1`, the Tm shift relative to glycine control is -0.08% (inactive).

For the compound `CCN(CC)S(=O)(=O)c1ccc(NC(=O)c2cccnc2Cl)c(NC(=O)c2cccnc2Cl)c1`, the Tm shift relative to glycine control was -0.78% (inactive).

Regarding `CN1CCN(c2nc(Nc3ccc(O)cc3)nc3ccccc23)CC1`, the Tm shift relative to glycine control was -0.23% (inactive).

Regarding `CC1CCCCC1NC(=O)C1CCCN1S(=O)(=O)c1cccc2nsnc12` (stereo not drawn), the Tm shift relative to glycine control is -1.29% (inactive).

For the compound `O=c1c2ccccc2ncn1/N=C/c1ccccc1`, the Tm shift relative to glycine control is -2.01% (inactive).

Turning to `Cc1cccc(C(=O)NCC(=O)OCC(=O)N(C)CC(=O)Nc2ccccc2Cl)c1`, the Tm shift relative to glycine control was -0.85% (inactive).

For the compound `CC(C)c1nnc(NC(=O)C2CC(=O)N(CCc3ccc(F)cc3)C2)s1` (stereo not drawn), the Tm shift relative to glycine control was -0.27% (inactive).

With `Cc1ccc(C(=O)COC(=O)CCN2C(=O)C3C4CC(C(Br)C4Br)C3C2=O)cc1` (stereo not drawn), the Tm shift relative to glycine control is 18% (active).

Take `CC(=O)NCc1ccc(-c2csc(NC(=O)CCCc3nc4ccccc4c(=O)[nH]3)n2)cc1`: the Tm shift relative to glycine control is -1.27% (inactive).

`O=C(OC12CC3CC(CC(C3)C1)C2)c1ccc(NCc2cc(O)ccc2O)cc1`: the Tm shift relative to glycine control was 33.5% (active).

For the compound `CCOC(=O)c1ccc(NC(=O)CS(=O)(=O)c2cn(CC)c3ccccc23)cc1`, the Tm shift relative to glycine control is -11.8% (inactive).

For the compound `CCOC(=O)C1CCN(C(=O)CN2C(=O)NC(C)(c3ccc4cc(OC)ccc4c3)C2=O)CC1` (stereo not drawn), the Tm shift relative to glycine control was 0.17% (inactive).

As to `COc1ccc(/C=C(/CC(=O)Nc2ccc(C)cc2)c2nc3ccccc3s2)cc1`, the Tm shift relative to glycine control was -2.24% (inactive).

Regarding `NNc1nc2c(Cl)cccc2s1`, the Tm shift relative to glycine control is -0.09% (inactive).

Turning to `CCC1CCCCN1C(=S)Nc1ccc(S(=O)(=O)Nc2ncccn2)cc1` (stereo not drawn), the Tm shift relative to glycine control is -1.92% (inactive).

Regarding `Cc1cc(C)c2c(c1)c(C)cc1nnc(SCC(=O)NCc3ccco3)n12`, the Tm shift relative to glycine control was 9.65% (inactive).

As for `Cc1cc(/C=N/n2cnnc2)c(C)n1-c1ccc2ncccc2c1`, the Tm shift relative to glycine control is -0.4% (inactive).

With `C=C(C)Cn1c(C)cc(C)c(S(=O)(=O)c2ccccc2C)c1=O`, the Tm shift relative to glycine control is 2.34% (inactive).

With `O=C(NN=Cc1ccc([N+](=O)[O-])cc1)C1CC1`, the Tm shift relative to glycine control was -0.92% (inactive).

As to `COc1cc(C(=O)N2C(=O)c3cccc(N)c3C2=O)cc(OC)c1OC`, the Tm shift relative to glycine control is -1.08% (inactive).

Consider `COc1ccc(CN2CC(C(=O)NC3CCCCC3)CC2=O)cc1` (stereo not drawn), for which the Tm shift relative to glycine control was 2.45% (inactive).
